Numbering of substitutions follows the chain as printed. The full ranking holds about 5,800 sequences; the median of “enrichment r” is about 0.54, and the highest 2% start at about 16. Only a selection was taken, and the highest values are over-represented in it overall.
B1: chr2:99394746:99394872:+|CDS|ENSG00000158417|unk|FALSE|unique (ssRNA)
RNA: GGGAGUUCUACAGUCCGACGAUCGAUGUGAGAAUUGAACGAGAUGCACAAGAAAUGGCUGAUAGUUUAGGAGUUAGAAUUUUUAGUGCAGAAAUUAUUUAUCAUUUAUUUGAUGCCUUUACAAAAUAUAGACAAGACUACAAGCAACAGAGGAUUGAGCAUCA
B2: chr5:24509697:24509799:-|CDS|ENSG00000040731|unk|FALSE|unique (ssRNA)
RNA: GGGAGUUCUACAGUCCGACGAUCACUCGACUAUGAGAGCCGAAGACUUUAUACUCUGAAAGUCGAAGCAGAAAACACCCAUGUAGAUCCCCGUUUUUAUUACCUAGGACCAUUUAAAGAUACUACCAUAGUGAAAAUCUCUAUCAACAGAGGAUUGAGCAUCA
B3: chr5:72209348:72209524:+|3pUTR|ENSG00000131711|msi1_unk|total|mutant (ssRNA)
RNA: GGGAGUUCUACAGUCCGACGAUCUUAUGUCUUAUAAUCCUGCAUCACUUCUAUCCUAUCCAGUCAUAUCUAAUGCCGAAAAUCCGUUUCCAGUGAAAGUAAUAUGCCGUGCUUUUAUGAUAUUUGUGUGCAAUAUCCCCUCUUCAACAGAGGAUUGAGCAUCA
B4: chr5:72209348:72209524:+|3pUTR|ENSG00000131711|msi1_unk|FALSE|overlapping (ssRNA)
RNA: B3 RNA with C75U, C76A, C83U, C84A, C106U, C107A
B5: chr17:37686430:37687371:-|three_prime_utr|ENSG00000275410|control|control|control (ssRNA)
RNA: GGGAGUUCUACAGUCCGACGAUCUGCAAUUUCCCCUCUGUGUCCUCUCCCCUCUGCCCUGUAUAUAAUACUAAAGUGUCUAUUAGUUUUCUUUGUAAAGGUCAGAGUCAAAAUUUCAAAAGUGAUCUGUCCCCUCUCCCCUCACAACAGAGGAUUGAGCAUCA
B6: chr2:99394746:99394872:+|CDS|ENSG00000158417|unk|total|mutant (ssRNA)
RNA: B1 RNA with U62C, A63C, U67C, A68C, U74C, A75C, U83C, A84C, U128C, A129C
B7: chr17:61865808:61865921:-|3pUTR|ENSG00000108506|unk|FALSE|unique (ssRNA)
RNA: GGGAGUUCUACAGUCCGACGAUCUUCUAUGAGAAUGAGUUUGUAGCUGUUUCAAAUCAUGAAGUGCAUAGUAUCACAUGUGAUAGAAUAUUUAUAACUUUUUAUUAGAUGCUUAAUGUUCAAUUAAGUAAUUUUGAUGUGAAACAACAGAGGAUUGAGCAUCA
B8: ENSG00000176244:stop:overlap|stop_codon|ENSG00000176244|stop_codon|NA|stop_codon (ssRNA)
RNA: GGGAGUUCUACAGUCCGACGAUCAAGAUGCGACGAGUGCCUAUAUUUCUAAAGCAAAGGAGCUGAUAGAAAAAUACGGAAUUUAGAAUACAGCAUAUGAGGAAUUUUUCCUUUUGAAGACUUCCAAAUGCUAUCAUGACCUAACAACAGAGGAUUGAGCAUCA
B9: chr15:49134392:49134529:-|CDS|ENSG00000166200|unk|FALSE|unique (ssRNA)
RNA: GGGAGUUCUACAGUCCGACGAUCAUAUUUGCUUUCCUAGACUGAUGAUGGAGAAGAUGAUCUGAAAAAAGGUACACAGUUAUUAGAAAUAUAUGCUUUGGAAAUUCAAAUGUACACAGCACAGAAAAAUAACAAAAAACUUAACAACAGAGGAUUGAGCAUCA
B10: chr9:5123879:5124511:-|three_prime_utr|ENSG00000120210|control|control|control (ssRNA)
RNA: GGGAGUUCUACAGUCCGACGAUCCUGGUAAAUUGGAUUGCCAUAUGCAGAAGAAUGAAACUGGACCCAUAUUUAUCACCAUAUAGAAAAAUUAACUCGAUCGAUUACAGACUUAAAUGUAAGAUCUGAAACUAGAAAAAUACUCAACAGAGGAUUGAGCAUCA
B11: chr11:101890673:101891278:-|three_prime_utr|ENSG00000187151|control|control|control (ssRNA)
RNA: GGGAGUUCUACAGUCCGACGAUCGUAAUGCAAGUUCUACAAUGAUAAUAUAUUAAAGAUUUUUAAAAGUUUAUCUUUUCACUUAGUGUUUCAAACAUAUUAGGCAAAAUUUAACUGUAGAUGGCAUUUAGAUGUUAUGAGUUUCAACAGAGGAUUGAGCAUCA
B12: chr16:21983864:21984660:-|three_prime_utr|ENSG00000155714|control|control|control (ssRNA)
RNA: GGGAGUUCUACAGUCCGACGAUCAAAGAAAAUUGAGCUGGCAAAAGAUGAAUCUUUCACAAGCAGUGAUGAUAAUGAAAAUGUAGAUUUAGAUAAAAGACUUCAAUAUUAUAGAUAUCCGUGGUCAACUGUGCAUCACCCUGCCAACAGAGGAUUGAGCAUCA
B13: chr11:118751385:118751486:-|3pUTR|ENSG00000110367|msi1|FALSE|unique (ssRNA)
RNA: GGGAGUUCUACAGUCCGACGAUCUUGAAGUCUCUUCCCUUUCUACCCAGUACUCGAGCCCAGGGCUAGAAGUUGAAACUCACUAGUAAUGUUAAACACCAUUUUUUUUUUCUUUUUGGGGAGGAGUUGAUAUGCAACUGCAGUCAACAGAGGAUUGAGCAUCA
B14: chr4:173322470:173322571:+|3pUTR|ENSG00000109586|msi1|total|mutant (ssRNA)
RNA: GGGAGUUCUACAGUCCGACGAUCUGCCGCAUUCACUCCCUUACCUACUGGCAUUCCCAGUGCCCUCUGUCCAUACCUACUUCCCGGAUUGCAAAGGAGUCUUCCAACCCGAGAAAAAUUGUCCACUGACAUUUGGGAUUUACUCAACAGAGGAUUGAGCAUCA
B15: chr8:7990417:7990620:-|CDS|ENSG00000205989|control|control|control (ssRNA)
RNA: GGGAGUUCUACAGUCCGACGAUCGAUGUCUGCAACAUAGUAGAAGAUCAAAUUGGUGCCUGCCGAAGAAGGAUGAAGUGCUGUAGAGCAUGGUGGAUUUUAAUGCCAAUUCCAACACCACUUAUCAUGUCAGAUUAUCAAGAACAACAGAGGAUUGAGCAUCA
B16: chr20:37241422:37241523:+|3pUTR|ENSG00000118705|msi1_unk|FALSE|overlapping (ssRNA)
RNA: GGGAGUUCUACAGUCCGACGAUCGUAUGAGAAGAAAAAUGGAAAAAAAAAACUUUAUUUAAAAAAGAAAAAAGUCCAGAUUGUAGUUAUACUUUUGCUUGUUUUUCAGUUUCCCCAACACACAGCAGAUACCUGGUGAGCUCACAACAGAGGAUUGAGCAUCA
B17: chr8:80500255:80500365:+|CDS|ENSG00000205189|unk|total|mutant (ssRNA)
RNA: GGGAGUUCUACAGUCCGACGAUCGAAAAACCAAACUACAAAAAGAUUUAUUUAUAAUAUUCCACCUAAUAAUGAAACGAAUUCCGAAGAUUGCUCAGUAAUGCAGCCACCUGUUGCCUAUCCAGAAGAAAAUACACUACUCAUCAACAGAGGAUUGAGCAUCA
B18: chr2:30158716:30158817:+|CDS|ENSG00000119801|msi1|total|mutant (ssRNA)
RNA: GGGAGUUCUACAGUCCGACGAUCGUUUGCCACUGAAGACAGCCAGCGAUAUAAGGAAGGCCGCGUGAUCCUGGAACGUGCUCCCGUUCGAGAGAGUGAGGGCUUUGAGGAGCAUGUACCAUCUGAUAACUCUUGAAGAUACAGCAACAGAGGAUUGAGCAUCA
B19: chr5:115137525:115137627:-|CDS|ENSG00000152503|unk|FALSE|unique (ssRNA)
RNA: GGGAGUUCUACAGUCCGACGAUCUUUAGCAGAAGAGGCUAUUCUUUGUUUUAUCUUAGUGUAAUGGAGAUACUGUUUUUUCUUAGUGUAAUGGAGAGAGGGCUAAAGAAGAAGCAAUUACACAUUUUGAAAAGCUCUUUGAAGCAACAGAGGAUUGAGCAUCA
B20: ENSG00000115904:stop:overlap|stop_codon|ENSG00000115904|stop_codon|NA|stop_codon (ssRNA)
RNA: GGGAGUUCUACAGUCCGACGAUCUUUUGCAACGAAUGGAAGAAUUUAUUGGAACAGUAAGAGAGCUGUACAGCCAUCAGAAUUAGUUGGAAGUGUGUGGACAAAAGAAGACAAAGAAAUUAACUCUCCUAAUCUUCUGAAAAUCAACAGAGGAUUGAGCAUCA
B21: chr5:52955293:52955406:+|3pUTR|ENSG00000213949|unk|total|mutant (ssRNA)
RNA: GGGAGUUCUACAGUCCGACGAUCUACCAACCAGUGUGAGCUGACUUCAGCACACCACUGAGACAGAUUACACGACCGACAGACCGACCGACCGACCGACCGACCGACCGACCGACCGACCGACCGAUAUUGACCGAGAACAUGCAACAGAGGAUUGAGCAUCA
B22: chr15:56434137:56434395:-|CDS|ENSG00000138587|control|control|control (ssRNA)
RNA: GGGAGUUCUACAGUCCGACGAUCAGAGGAAGAGGAGAACUUUAGAAAAACUAUGCUAGCUAAAUUUGCUGAGGAUGAUCGAAUAGAAUUAAUGAAUGCUCAGAAACAAAGAAUGAAGCAGCUGGAACACAGGAGGGCUGUGGACAACAGAGGAUUGAGCAUCA
B23: chr12:122341087:122341188:-|CDS|ENSG00000130779|unk|total|mutant (ssRNA)
RNA: GGGAGUUCUACAGUCCGACGAUCAGAAUUUGCUGAACUAAAAACACAAACCGAGAAAAUGAGACCCGAUUACCAACACGAAACCGAAAAUUUGCAGAAUCAACAAGACUCUGAACGGGCUGCCCAUGCUAAAGAGAUGGAAGCCAACAGAGGAUUGAGCAUCA
B24: chr12:122341087:122341188:-|CDS|ENSG00000130779|unk|FALSE|bound_elsewhere (ssRNA)
RNA: B23 RNA with C50U, C51A, C65U, C66A, C83U, C84A
B25: chr5:52955293:52955406:+|3pUTR|ENSG00000213949|unk|FALSE|unique (ssRNA)
RNA: GGGAGUUCUACAGUCCGACGAUCUACCAACCAGUGUGAGCUGACUUCAGCACACCACUGAGACAGAUUACACGAUAGACAGAUAGAUAGAUAGAUAGAUAGAUAGAUAGAUAGAUAGAUAGAUAGAUAUUGAUAGAGAACAUGCAACAGAGGAUUGAGCAUCA
B26: ENSG00000136451:be:win_1001|CDS|ENSG00000136451|bound_else_gene|NA|bound_elsewhere_windowed (ssRNA)
RNA: GGGAGUUCUACAGUCCGACGAUCACCAAAAGCAGCAGCAGCAGCAGCAGCAGCAGCAGCAGCAGCAGCAACAACAACAACAACAACAUGUGACAAGCUGGCCAGGGAAGCAAGUAGAAACACUGAGACUGUGGGAAGAAGCUGCAACAGAGGAUUGAGCAUCA

Target: MSI1 full-length (mouse, UniProt Q61474 1-362)
Experiment: nsRBNS (natural sequence RNA bind-n-seq); RBNS binding buffer (assumed for nsRBNS): 25 mM Tris pH 7.5, 150 mM KCl, 3 mM MgCl2, 0.01% Triton X-100, 500 ug/ml BSA, 20 U/ml SUPERase-In, 4 C; UNK is unkempt and MSI1 is Musashi-1; names of the RNAs are library labels; protein concentration not given here; high values mean tight binding

MSI1 full-length, sequence (Q61474 whole entry): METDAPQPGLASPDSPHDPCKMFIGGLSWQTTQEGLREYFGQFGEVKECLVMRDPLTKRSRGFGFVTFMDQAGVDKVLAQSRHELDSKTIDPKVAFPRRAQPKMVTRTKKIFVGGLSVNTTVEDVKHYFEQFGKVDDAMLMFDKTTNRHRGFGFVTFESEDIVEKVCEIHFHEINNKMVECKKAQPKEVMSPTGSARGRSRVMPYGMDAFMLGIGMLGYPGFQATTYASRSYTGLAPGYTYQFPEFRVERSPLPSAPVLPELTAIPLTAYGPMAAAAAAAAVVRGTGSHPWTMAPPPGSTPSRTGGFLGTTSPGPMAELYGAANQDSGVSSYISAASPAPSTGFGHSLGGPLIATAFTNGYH

Binder | binding signal [enrichment R]
B1 | 35
B2 | 3.85
B3 | 0.64
B4 | 22.2
B5 | 0.979
B6 | 0.374
B7 | 5.16
B8 | 0.512
B9 | 0.819
B10 | 19.7
B11 | 3.72
B12 | 43.6
B13 | 1.4
B14 | 0.767
B15 | 0.446
B16 | 1.41
B17 | 3.62
B18 | 0.472
B19 | 2.18
B20 | 1.25
B21 | 0.369
B22 | 3.42
B23 | 0.402
B24 | 16.5
B25 | 67
B26 | 0.597
